Structures can show the parent of a compound that is named as a salt. ± gives the standard deviation.
How the values were obtained:
Jurkat [1] = experiment: mean cell size (FSC-A) relative to DMSO control (fraction of control); higher = larger cells; details: 48 h
Summary of the method: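 Jurkat cells seeded at 600 cells/µl were incubated 1 h, then exposed for 48h to the Enzo Screen-Well FDA Approved Drug Library v2.0 at 25µM in 0.9% (v/v) final DMSO. Drugs that cut counts below 20% of controls were diluted 10-fold and retested, down to 25nM. Cell count and mean cell size (forward scatter area) were read on an Accuri C6 flow cytometer, relative to solvent-only controls. Plates held 6-12 controls; values are means of 3 biological replicates.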

Jurkat [2] = experiment: cell count relative to DMSO control (fraction of control); higher = more cells (less growth inhibition); details: 48 h

SMILES: CCCC(CCC)C(=O)O [Valproate·Na] (concentration: 25 µM)
- mean cell size (Jurkat [1]): 0.999 ± 0.025
- cell count (Jurkat [2]): 1.01 ± 0.096

SMILES: CC1(C)O[C@@H]2[C@@H](CO[C@@]3(COS(N)(=O)=O)OC(C)(C)O[C@@H]23)O1 [Topiramate] (concentration: 25 µM)
- mean cell size (Jurkat [1]): 0.969 ± 0.024
- cell count (Jurkat [2]): 1.14 ± 0.14

SMILES: Nc1nc2[nH]cnc2c(=S)[nH]1 [Thioguanine (6-Thioguanine)] (concentration: 25 µM)
- mean cell size (Jurkat [1]): 0.935 ± 0.045
- cell count (Jurkat [2]): 1.09 ± 0.061

SMILES: NCCCCCC(=O)O [Aminocaproic Acid] (concentration: 25 µM)
- mean cell size (Jurkat [1]): 0.976 ± 0.05
- cell count (Jurkat [2]): 0.853 ± 0.1

SMILES: CC(=O)N1CCN(c2ccc(OCC3COC(Cn4ccnc4)(c4ccc(Cl)cc4Cl)O3)cc2)CC1 (configuration not stated) [Ketoconazole] (concentration: 25 µM)
- mean cell size (Jurkat [1]): 0.84 ± 0.013
- cell count (Jurkat [2]): 0.564 ± 0.035

SMILES: S=P(N1CC1)(N1CC1)N1CC1 [Thiotepa] (concentration: 2.5 µM)
- mean cell size (Jurkat [1]): 1.248 ± 0.012
- cell count (Jurkat [2]): 0.583 ± 0.059

SMILES: Cc1ccccc1N1C(=O)c2cc(S(N)(=O)=O)c(Cl)cc2NC1C (configuration not stated) [Metolazone] (concentration: 25 µM)
- mean cell size (Jurkat [1]): 0.997 ± 0.03
- cell count (Jurkat [2]): 0.918 ± 0.095

SMILES: NC[C@H]1O[C@H](O[C@H]2[C@H](O)[C@@H](O[C@H]3O[C@H](CO)[C@@H](O)[C@H](N)[C@H]3O)[C@H](N)C[C@@H]2N)[C@H](O)[C@@H](O)[C@@H]1O [Kanamycin Sulfate] (concentration: 25 µM)
- mean cell size (Jurkat [1]): 0.919 ± 0.013
- cell count (Jurkat [2]): 1.06 ± 0.08

SMILES: CNC[C@H](O)c1ccc(O)c(O)c1 [Epinephrine (L-(-)-Epinephrine-(+)-Bitartrate)] (concentration: 25 µM)
- mean cell size (Jurkat [1]): 0.959 ± 0.053
- cell count (Jurkat [2]): 0.855 ± 0.14

SMILES: Nc1ncnc2c1ncn2[C@@H]1O[C@H](CO)[C@@H](O)[C@H]1O [Adenosine] (concentration: 25 µM)
- mean cell size (Jurkat [1]): 1 ± 0.041
- cell count (Jurkat [2]): 0.73 ± 0.082

SMILES: COc1ccccc1OCC(O)COC(N)=O (configuration not stated) [Methocarbamol] (concentration: 25 µM)
- mean cell size (Jurkat [1]): 0.969 ± 0.057
- cell count (Jurkat [2]): 0.715 ± 0.14

SMILES: COc1nc(N)nc2c1ncn2[C@@H]1O[C@H](CO)[C@@H](O)[C@@H]1O [Nelarabine] (concentration: 25 µM)
- mean cell size (Jurkat [1]): 1.4 ± 0.014
- cell count (Jurkat [2]): 0.201 ± 0.029

SMILES: CCOC(=O)[C@H](CCc1ccccc1)N[C@@H](C)C(=O)N1Cc2cc(OC)c(OC)cc2C[C@H]1C(=O)O [Moexipril·HCl] (concentration: 25 µM)
- mean cell size (Jurkat [1]): 0.9426 ± 0.0064
- cell count (Jurkat [2]): 0.587 ± 0.074

SMILES: CC(=O)O[C@]1(C(C)=O)CC[C@H]2[C@@H]3C[C@H](C)C4=CC(=O)CC[C@]4(C)[C@H]3CC[C@@]21C [Medroxyprogesterone Acetate] (concentration: 25 µM)
- mean cell size (Jurkat [1]): 0.956 ± 0.065
- cell count (Jurkat [2]): 0.352 ± 0.042

SMILES: CCCCCCCCCC(=O)N[C@@H](Cc1c[nH]c2ccccc12)C(=O)N[C@H](CC(N)=O)C(=O)N[C@@H](CC(=O)O)C(=O)N[C@@H]1C(=O)NCC(=O)N[C@@H](CCCN)C(=O)N[C@@H](CC(=O)O)C(=O)N[C@H](C)C(=O)N[C@@H](CC(=O)O)C(=O)NCC(=O)N[C@H](CO)C(=O)N[C@@H]([C@H](C)CC(=O)O)C(=O)N[C@@H](CC(=O)c2ccccc2N)C(=O)O[C@@H]1C [Daptomycin] (concentration: 25 µM)
- mean cell size (Jurkat [1]): 0.975 ± 0.025
- cell count (Jurkat [2]): 0.917 ± 0.039

SMILES: CNC(=C[N+](=O)[O-])NCCSCc1ccc(CN(C)C)o1 [Ranitidine·HCl] (concentration: 25 µM)
- mean cell size (Jurkat [1]): 1 ± 0.049
- cell count (Jurkat [2]): 0.895 ± 0.11

SMILES: Cc1cn[nH]c1 [Fomepizole] (concentration: 25 µM)
- mean cell size (Jurkat [1]): 0.99 ± 0.036
- cell count (Jurkat [2]): 0.868 ± 0.17

SMILES: CCC(C)(C)C(=O)O[C@H]1C[C@@H](C)C=C2C=C[C@H](C)[C@H](CC[C@@H]3C[C@@H](O)CC(=O)O3)[C@H]21 [Simvastatin] (concentration: 25 µM)
- mean cell size (Jurkat [1]): 1.05 ± 0.054
- cell count (Jurkat [2]): 0.698 ± 0.029

SMILES: C[C@H]1O[C@@H](O[C@H]2[C@@H](O)C[C@H](O[C@H]3[C@@H](O)C[C@H](O[C@H]4CC[C@@]5(C)[C@H](CC[C@@H]6[C@@H]5C[C@@H](O)[C@]5(C)[C@@H](C7=CC(=O)OC7)CC[C@]65O)C4)O[C@@H]3C)O[C@@H]2C)C[C@H](O)[C@@H]1O [Digoxin] (concentration: 25 nM)
- mean cell size (Jurkat [1]): 0.91 ± 0.065
- cell count (Jurkat [2]): 0.175 ± 0.093

SMILES: CC(C)C[C@H](NC(=O)[C@H](Cc1ccccc1)NC(=O)c1cnccn1)B(O)O [Bortezomib] (concentration: 25 nM)
- mean cell size (Jurkat [1]): 0.894 ± 0.064
- cell count (Jurkat [2]): 0.112 ± 0.11

SMILES: Cn1c(=O)c2[nH]cnc2n(C)c1=O [Aminophylline] (concentration: 25 µM)
- mean cell size (Jurkat [1]): 0.96 ± 0.035
- cell count (Jurkat [2]): 0.984 ± 0.066

SMILES: O=C(O)COCCN1CCN([C@H](c2ccccc2)c2ccc(Cl)cc2)CC1 [Levocetirizine Dihydrochloride] (concentration: 25 µM)
- mean cell size (Jurkat [1]): 0.961 ± 0.039
- cell count (Jurkat [2]): 0.91 ± 0.068

SMILES: Clc1ccc(CCC(Cn2ccnc2)Sc2c(Cl)cccc2Cl)cc1 (configuration not stated) [Butoconazole Nitrate] (concentration: 25 µM)
- mean cell size (Jurkat [1]): 0.953 ± 0.05
- cell count (Jurkat [2]): 0.953 ± 0.094

SMILES: CC(=O)Nc1c(I)c(NC(C)=O)c(I)c(C(=O)O)c1I [Diatrizoate Meglumine] (concentration: 25 µM)
- mean cell size (Jurkat [1]): 0.99 ± 0.021
- cell count (Jurkat [2]): 0.846 ± 0.085

SMILES: Cn1cnc([N+](=O)[O-])c1Sc1ncnc2[nH]cnc12 [Azathioprine] (concentration: 25 µM)
- mean cell size (Jurkat [1]): 1.02 ± 0.036
- cell count (Jurkat [2]): 0.782 ± 0.088

SMILES: COC(=O)C1=C(C)NC(C)=C(C(=O)OCCN(C)Cc2ccccc2)C1c1cccc([N+](=O)[O-])c1 (configuration not stated) [Nicardipine·HCl] (concentration: 25 µM)
- mean cell size (Jurkat [1]): 1.01 ± 0.071
- cell count (Jurkat [2]): 0.568 ± 0.034

SMILES: CC(C)(C(=O)O)c1ccc(C(O)CCCN2CCC(C(O)(c3ccccc3)c3ccccc3)CC2)cc1 (configuration not stated) [Fexofenadine·HCl] (concentration: 25 µM)
- mean cell size (Jurkat [1]): 0.996 ± 0.041
- cell count (Jurkat [2]): 0.725 ± 0.024

SMILES: O=C(c1ccccc1)c1ccc2n1CCC2C(=O)O (configuration not stated) [Ketorolac Tromethamine] (concentration: 25 µM)
- mean cell size (Jurkat [1]): 0.907 ± 0.024
- cell count (Jurkat [2]): 0.934 ± 0.038

SMILES: CN(Cc1cnc2nc(N)nc(N)c2n1)c1ccc(C(=O)N[C@@H](CCC(=O)O)C(=O)O)cc1 [Methotrexate] (concentration: 25 nM)
- mean cell size (Jurkat [1]): 1.16 ± 0.035
- cell count (Jurkat [2]): 0.499 ± 0.093

SMILES: COc1ccc(-c2ccc3cc(C(=O)O)ccc3c2)cc1C12CC3CC(CC(C3)C1)C2 [Adapalene] (concentration: 2.5 µM)
- mean cell size (Jurkat [1]): 1.1 ± 0.1
- cell count (Jurkat [2]): 0.269 ± 0.081

SMILES: CC(=O)NS(=O)(=O)c1ccc(N)cc1 [Sulfacetamide·Na] (concentration: 25 µM)
- mean cell size (Jurkat [1]): 0.951 ± 0.038
- cell count (Jurkat [2]): 0.78 ± 0.07

SMILES: C=CC1=C(C(=O)O)N2C(=O)[C@@H](NC(=O)/C(=N\O)c3csc(N)n3)[C@H]2SC1 [Cefdinir] (concentration: 25 µM)
- mean cell size (Jurkat [1]): 0.976 ± 0.059
- cell count (Jurkat [2]): 0.765 ± 0.12

SMILES: C[C@H]1COc2c(N3CCN(C)CC3)c(F)cc3c(=O)c(C(=O)O)cn1c23 [Levofloxacin·HCl] (concentration: 25 µM)
- mean cell size (Jurkat [1]): 0.936 ± 0.022
- cell count (Jurkat [2]): 0.904 ± 0.066

SMILES: O=C(O)c1cn(C2CC2)c2cc(N3CCNCC3)c(F)cc2c1=O [Ciprofloxacin] (concentration: 25 µM)
- mean cell size (Jurkat [1]): 0.9157 ± 0.008
- cell count (Jurkat [2]): 1.04 ± 0.13

SMILES: CCCC1O[C@@H]2C[C@H]3[C@@H]4CCC5=CC(=O)C=C[C@]5(C)[C@H]4[C@@H](O)C[C@]3(C)[C@]2(C(=O)CO)O1 (some centres not stated) [Budesonide] (concentration: 25 µM)
- mean cell size (Jurkat [1]): 0.945 ± 0.037
- cell count (Jurkat [2]): 0.799 ± 0.046

SMILES: Nc1nc(=O)c2c([nH]1)NCC(CNc1ccc(C(=O)N[C@@H](CCC(=O)O)C(=O)O)cc1)N2C=O (some centres not stated) [Leucovorin Calcium Pentahydrate] (concentration: 25 µM)
- mean cell size (Jurkat [1]): 0.933 ± 0.041
- cell count (Jurkat [2]): 1.05 ± 0.035

SMILES: C[C@@H](O)[C@H]1C(=O)N2C(C(=O)O)=C(S[C@@H]3CN[C@H](C(=O)N(C)C)C3)[C@H](C)[C@H]12 [Meropenem] (concentration: 25 µM)
- mean cell size (Jurkat [1]): 0.944 ± 0.015
- cell count (Jurkat [2]): 0.939 ± 0.078

SMILES: COc1ccccc1OCCNCC(O)COc1cccc2[nH]c3ccccc3c12 (configuration not stated) [Carvedilol] (concentration: 25 µM)
- mean cell size (Jurkat [1]): 1.01 ± 0.014
- cell count (Jurkat [2]): 0.39 ± 0.034

SMILES: C=C(CC)C(=O)c1ccc(OCC(=O)O)c(Cl)c1Cl [Ethacrynic Acid] (concentration: 25 µM)
- mean cell size (Jurkat [1]): 0.924 ± 0.015
- cell count (Jurkat [2]): 0.453 ± 0.058

SMILES: CCN(CC)CCCC(C)Nc1ccnc2cc(Cl)ccc12 (configuration not stated) [Chloroquine Diphosphate] (concentration: 25 µM)
- mean cell size (Jurkat [1]): 0.947 ± 0.025
- cell count (Jurkat [2]): 1.03 ± 0.099

SMILES: CS(=O)(=O)CCNCc1ccc(-c2ccc3ncnc(Nc4ccc(OCc5cccc(F)c5)c(Cl)c4)c3c2)o1 [Lapatinib Ditosylate] (concentration: 25 µM)
- mean cell size (Jurkat [1]): 0.924 ± 0.072
- cell count (Jurkat [2]): 0.911 ± 0.14
